This is one part of a sample in which hits are shown more often than they occur.
KDM5B inhibitor: blocks human KDM5B histone demethylase activity; Q9UGL1; KDM5B demethylase, FDH-coupled NADH fluorescence (FDH is formaldehyde dehydrogenase); Potency, µM (top dose mostly 57.7 µM), hits mostly inhibitors; 220,000 tested, 2.6% active; AID 1347165; active means well fitted inhibition curve with a large enough effect; further: nearly all actives have a fitted effect of over 70% in size
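Compound dilutions met 200 nM (final) KDM5BΔAP for 10 min at room temperature before substrate addition. The substrate mix held 12.5 µM H3K4me3 with cofactors 25 µM α-ketoglutarate and 50 µM Fe²⁺. NADH signal gain over 30 min defined activity.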
Of the large screens only hits and unclear results are named; the others gave an inactive call.

CN(C)S(=O)(=O)c1cccc(NC(=O)CSc2cccc3cccc(Cl)c23)c1	none
Fc1cc(Br)ccc1CSc1nc2ncccc2o1	none
CN1CC(=O)N(c2cccc(F)c2)Cc2c1ncnc2N1CCOCC1	none
Cn1cc(CN2CCOC[C@H](Oc3ccccc3)C2)cn1	none
O=C(CCC[C@H]1NC[C@@H]2C[C@H]1CN(Cc1ccccc1)C2)NCCN1CCCCC1	none
Cn1c(SCC(=O)Nc2cc(S(=O)(=O)N3CCCCCC3)ccc2Cl)nnc1C1CC1	none
O=C(O)CCNc1c(-c2ccc(F)cc2)nc2cnccn12	KDM5B inhibitor 28µM
Cc1noc(CN(C)CC2COc3ccccc3O2)n1 (centres undefined)	none
O=c1cc(N2CCCN(c3ccc(C(F)(F)F)cn3)CC2)nc2ccccn12	none
CC(=O)c1c(C)[nH]c(C(=O)C(C)Oc2ccc(F)c(F)c2)c1C (centres undefined)	none
CCCNC(=O)N1CCC(Cc2nc(-c3ccccc3)n[nH]2)C1 (centres undefined)	none
CCN(CC)c1nc2ncn(CC(=O)Nc3cc(C)cc(C)c3)c(=O)c2s1	none
O=C(NCCN1CCCCC1)c1ccc(-c2ccc(N3CCCCC3)nc2)cc1	KDM5B inhibitor 28.2µM
COc1cccc(CC(=O)NC2CCCN(c3cc(-c4ccc(F)cc4)[nH]n3)C2)c1 (centres undefined)	none
Cc1ccc(F)c(NC(=O)c2cc3c(N4CCSCC4)nc(C)cn3n2)c1	KDM5B inhibitor 32µM
COc1ccc(S(=O)(=O)NC[C@@H]2C=C(C)[C@H](CC(=O)N(C)Cc3cccnc3)C[C@H]2C(C)C)cc1	none
CCc1c(C)sc(NC(=O)Cc2ccc(Cl)cc2Cl)c1C#N	none
O=C1[C@@H]2C[C@@H](CN2Cc2cnc3ccccc3c2)Oc2ccccc2N1CC1CC1	KDM5B inhibitor 45µM
O=C(NCc1cccs1)C(c1ccccc1)c1ccccc1	none
O=C(N1CCCCC1)N1CCN(C2CCNCC2)C(=O)C1	KDM5B inhibitor 89µM
CCOC(=O)c1c(C)oc2ncn(Cc3noc(-c4cccs4)n3)c(=O)c12	none
CCn1cc(C(=O)N2CCC(C3CCN(C(=O)NC)CC3)C2)cn1 (centres undefined)	none
COc1ccc(-c2cc3nc4c(c(=O)n3[nH]2)CN(C(=O)NCc2ccco2)CC4)cc1	KDM5B inhibitor 25µM
Nc1ccc2ncnc(N3CCCCC3)c2c1	KDM5B inhibitor 28.2µM
N#Cc1ccc(NC(=O)NCCNc2ccccn2)cc1	none
Cc1nn(CC(=O)NC(C)(C)C)c(C)c1S(=O)(=O)N1CCCC(C(=O)N2CCCCC2)C1 (centres undefined)	none
COC(=O)c1cc(-c2cc(C(F)(F)F)ccc2Cl)oc1C	none
O=C(O)c1ccc2ncccc2c1	none
CN(C)c1ncnc2sc3c(c12)CCN(S(=O)(=O)c1ccccc1)C3	none
O=C(c1cccnc1)N1CCC(OC2CCN(Cc3cccnc3)CC2)CC1	none
O=C(NC1CCN(C(=O)N2CC3CC(C2)[C@H]2CCCC(=O)N2C3)CC1)c1ccccc1 (some centres undefined)	none
COc1ccc(SCCNC(=O)C2NCCc3[nH]cnc32)cc1 (centres undefined)	none
C[N+](C)(C)CC#CCCCCC#CC[N+](C)(C)C	none
CCc1cccc(C)c1NC(=O)COC(=O)c1ccc(C2Nc3ccccc3S(=O)(=O)N2)cc1 (centres undefined)	none
Cn1nccc1C(=O)N1CC(COc2ccccc2)C2(C1)CN(c1ccccc1)C2 (centres undefined)	none
COC(=O)c1ccc(Oc2coc3cc(OCc4ccc(Cl)cc4)ccc3c2=O)cc1	none
Cc1nc2ccccc2c(C)c1CC(=O)NCCCc1[nH]nc(N)c1C#N	none
COc1ccc(Nc2cnc3ccc(N(C)Cc4cccnc4)nn23)cc1OC	none
Cc1ccc2c(c1)c(C(=O)N[C@H](c1cnn(C)c1)C1CC(O)C1)nn2C (some centres undefined)	KDM5B inhibitor 28.2µM
Cc1ccc(C(=O)C(C)OC(=O)c2nn(C)c(=O)c3ccccc23)cc1C (centres undefined)	none
CN(C)C(=O)C1CN(C(=O)c2nn(Cc3ccccc3)c(=O)c3ccccc23)c2ccccc2O1 (centres undefined)	none
N#Cc1ccccc1S(=O)(=O)NC1CCSc2c(F)cccc21 (centres undefined)	none
O=C1[C@@H]2C[C@@H](CN2C2COC2)Oc2ccccc2N1Cc1ccc(OC(F)(F)F)cc1	none
CCN1CCC(OCCCNC(=O)C2(CCO)CC23CCOCC3)CC1 (centres undefined)	none
N#CC1(NC(=O)COc2cccc(C(F)(F)F)c2)CCCCC1	none
CNC(=O)C(CCSC)NC(=O)c1ccc2ccccc2n1 (centres undefined)	none
CC(C)n1cc2cc(C(=O)Nc3ccc4c(c3)OCCO4)sc2c1	none
O=C(c1cc(CN2CCOCC2)on1)N1CCc2c(nc3cc(-c4ccccc4)[nH]n3c2=O)C1	KDM5B inhibitor 28.2µM
N#Cc1cccc(C(=O)NCCCN2CCCC2)c1	none
CCC(C)(C)NC(=O)/C=C/c1cccc(C#N)c1	none
CC(C)CCCNC(=O)c1cn(C)c2ccccc12	none
Cc1ncsc1C(=O)NCc1ccc(N2CCOCC2)nc1	none
O=C(NCCc1ccncc1)c1ccc(Cl)cc1Cl	none
CC(C)Cc1nc2nccc(-c3ccncc3)n2n1	KDM5B inhibitor 28µM
CN(C)C[C@@H]1CN(Cc2ccccn2)C[C@H]1NS(=O)(=O)c1cccc(F)c1	none
CC(=O)Nc1ccc(NC(=O)C(C)C)cc1Cl	none
Cc1noc(-c2cccc(OC3CN(C(=O)c4cnn(C)c4)C3)c2)n1	none
Cn1nc(C(=O)OCc2nc(-c3ccc4c(c3)OCO4)no2)c2ccccc21	none
CCCCC(CC)C(=O)NCc1cccs1 (centres undefined)	none
CCNC(=O)N1CC(Oc2cccc(-c3nc(C)no3)c2)C1	none
COc1cncc(Nc2cnc3ccc(-c4ccc(OC)c(OC)c4)nn23)c1	none
O=C(CSc1nc2ccccc2c(=O)n1-c1ncn[nH]1)Nc1cccc(F)c1	none
O=C(Nc1ccc(Cl)nc1)c1cc2cccnn2n1	KDM5B inhibitor 35.5µM
Cc1nn2c(c1-c1ccnn1C(C)C)N(Cc1ccc(C(=O)O)s1)CCC2	KDM5B inhibitor 25µM
O=C(c1ccc(Cl)cc1)N1CCC(C(=O)N2CCN(c3ncccn3)CC2)CC1	none
Cc1cc(C)c(C(=O)c2cc3ccccc3o2)c(C)c1	none
CCOc1ccccc1C(=O)NC1CCN(c2cc(-c3ccc(OC)cc3)[nH]n2)CC1	none
COC(=O)c1ccc(C(=O)Oc2ccc(C(C)=O)cc2)cc1	none
Clc1ccc(-c2cnc([C@@H]3COCCN3Cc3c[nH]c4ccccc34)[nH]2)s1	none
CCOC(=O)CNC(=O)c1cc2cccc(OCC)c2oc1=O	none
O=C1Nc2ccc(-c3ccc(Cl)cc3)cc2C(=O)N2CC[C@H](NS(=O)(=O)c3cccs3)C[C@@H]12	none
Cc1nn(-c2ccccc2)c(C)c1CN(C)C(=O)CNC(=O)c1ccc(C(F)(F)F)cc1	none
O=C(N[C@H]1CCN2C(=O)c3cc(-c4cccs4)ccc3NC(=O)[C@H]12)c1cccs1	KDM5B inhibitor 32µM
O=C(NCc1ccc(Cl)nc1)c1cc2cccnn2n1	KDM5B inhibitor 35.5µM
CCN(CC)S(=O)(=O)NCCNS(=O)(=O)N(CC)CC	none
CO[C@@H]1C[C@H]2C(=O)Nc3ccc(-c4ccccc4F)cc3C(=O)N2C1	none
CC(=O)N1Cc2ccccc2CC2(CCCCN2CC2CCCC2)C1 (centres undefined)	KDM5B inhibitor 50µM
CC(C)c1cc(C(=O)N2CC[C@H](N3CCOCC3)[C@H](CCCO)C2)nc(N)n1	none
CCOCc1nc(C2CCCN2C(=O)Nc2ccsc2C(=O)OC)no1 (centres undefined)	none
Cn1c(=O)c2c(ncn2CCC(=O)Nc2cccc(C(N)=O)c2)n(C)c1=O	none
CNc1c(NS(=O)(=O)c2ccc(C)c(C)c2)c(=O)oc2ccccc12	none
Cc1ccc(NC(=O)Cn2c(-c3ccccc3)nc(C)c(CCO)c2=O)c(C)c1	none
COc1cc(C(=O)Nc2cc(Cl)ccc2OCC2CCCO2)cc(OC)c1OC (centres undefined)	none
